In all, about 310,000 compounds went through this assay and about 14,000 (4.5%) showed an effect of 50% or more. The effect is printed as a negative number. For the sample, strong results were picked, then their nearest neighbours and some compounds at random.
These compounds were tested against human ether-à-go-go-related gene (hERG) potassium channel (human, UniProt Q12809) (assay: primary screen, population patch clamp on CHO cells stably expressing hERG; higher = less effect of the substance).
Sequence of human ether-à-go-go-related gene (hERG) potassium channel (Q12809 whole entry, looked up): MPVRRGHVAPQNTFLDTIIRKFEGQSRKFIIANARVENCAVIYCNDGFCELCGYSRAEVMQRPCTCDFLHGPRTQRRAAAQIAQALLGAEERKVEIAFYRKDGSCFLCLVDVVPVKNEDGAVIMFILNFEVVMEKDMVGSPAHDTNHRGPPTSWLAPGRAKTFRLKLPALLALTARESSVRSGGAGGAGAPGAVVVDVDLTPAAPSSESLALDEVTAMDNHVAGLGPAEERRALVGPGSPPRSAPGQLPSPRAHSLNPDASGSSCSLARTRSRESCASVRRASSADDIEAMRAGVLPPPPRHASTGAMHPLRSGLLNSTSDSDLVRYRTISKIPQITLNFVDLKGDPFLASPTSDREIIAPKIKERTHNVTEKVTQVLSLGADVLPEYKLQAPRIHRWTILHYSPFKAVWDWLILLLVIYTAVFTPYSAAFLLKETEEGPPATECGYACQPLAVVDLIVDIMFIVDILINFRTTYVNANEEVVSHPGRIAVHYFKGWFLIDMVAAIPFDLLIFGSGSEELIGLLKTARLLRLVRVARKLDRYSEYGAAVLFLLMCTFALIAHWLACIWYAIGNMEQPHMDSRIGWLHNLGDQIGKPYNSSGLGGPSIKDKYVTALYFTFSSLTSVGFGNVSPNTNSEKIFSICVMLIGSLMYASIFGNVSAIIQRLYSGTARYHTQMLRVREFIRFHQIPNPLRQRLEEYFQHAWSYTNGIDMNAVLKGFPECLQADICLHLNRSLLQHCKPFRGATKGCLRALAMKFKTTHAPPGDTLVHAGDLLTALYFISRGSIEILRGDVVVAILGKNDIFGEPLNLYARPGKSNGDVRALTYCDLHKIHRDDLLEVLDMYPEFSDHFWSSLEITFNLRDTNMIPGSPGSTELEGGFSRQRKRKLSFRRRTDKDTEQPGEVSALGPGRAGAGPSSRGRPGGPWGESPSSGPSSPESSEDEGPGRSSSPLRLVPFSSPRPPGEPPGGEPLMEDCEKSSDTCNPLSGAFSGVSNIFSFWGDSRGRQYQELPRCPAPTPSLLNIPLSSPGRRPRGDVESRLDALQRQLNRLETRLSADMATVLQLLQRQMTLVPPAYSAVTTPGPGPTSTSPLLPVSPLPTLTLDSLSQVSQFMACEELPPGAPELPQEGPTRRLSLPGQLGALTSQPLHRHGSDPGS
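Note: peak tail current of the secondary pulse compared with the same well before compound.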

SMILES | hERG current change (%, negative = inhibition) at 10uM [%]
CO/N=C(\Cn1ncc(N2CCOCC2)c(Br)c1=O)c1ccc(Cl)cc1 | -19.7
O=C(c1ccccc1)N1CCN(Cc2ccc3c(c2)OCO3)CC1 | 11.5
CCN(CC)c1ccc2c(C)c(CN3CCOCC3)c(=O)oc2c1 | -11.1
O=C(CSc1ccc2nnc(-c3ccccn3)n2n1)Nc1nccs1 | -27.6
CC(Cl)C(=O)Nc1cc(C(F)(F)F)ccc1N1CCOCC1 (centres unmarked) | 2.38
COCCCn1c(SCC(=O)NCc2ccccc2)nc2ccccc2c1=O | -48.6
Cc1ccc(O)c(Nc2c3ccccc3nc3ccccc23)c1 | -52.8
CC1CC(C)CN(c2ccc(-n3cnnn3)cc2[N+](=O)[O-])C1 (centres unmarked) | -18.4
O=C(c1ccccc1Cl)N1CCC(c2nc3c(nnn3Cc3ccco3)c(=O)[nH]2)CC1 | -22.1
O=C(N/C(=C\c1ccc(F)cc1)C(=O)N1CCCCCC1)c1ccccc1 | -11.6
CCOc1ccccc1NC(=O)Nc1ccsc1C(=O)OC | -62
Cc1ccc(NC(=S)NCCN(C2CCCCC2)C2CCCC2)cc1C | -68.1
S=C(NCc1cccnc1)Nc1ccc(Oc2ccc(Cl)cc2)cc1 | -0.652
O=C(COc1ccc(Cl)cc1)Nc1ccc(N2CCN(C(=O)c3ccco3)CC2)cc1 | -21.1
Cc1ccc(Cc2cnc(N3C(=N)SC(c4ccccc4)C3=O)s2)cc1 (centres unmarked) | 3.87
COC(=O)c1cc(NC2c3ccccc3C(=O)N2c2ccc(Cl)cn2)cc(C(=O)OC)c1 (centres unmarked) | 19.5
COc1ccc(CNC(=O)C(C)n2nc(C)c3c(C)n(-c4ccccc4)nc3c2=O)c(OC)c1 (centres unmarked) | -8.08
CCOc1ccc(C(=O)N2CCN(c3cccc(Cl)c3)CC2)cc1 | -73.7
COc1ccc(C(=O)NCc2nnc(SCC(=O)NO)n2Cc2ccccc2)cc1 | -5.01
Cc1ccc2c(c1)N(C)/C(=C/c1cccc[n+]1CCO)S2.[I-] | -9.09
O=C(O)CCCCCCCCc1cn(CCc2c[nH]c3ccccc23)nn1 | 4.49
CCOC(=O)C1CCN(C(=O)c2ccc(NC(=O)C3CCCO3)cc2)CC1 (centres unmarked) | -9.35

SMILES | hERG current change (%, negative = inhibition) at 10uM [%]
Cc1ccc(N=Nc2c(N)n[nH]c2N)cc1 | 24.5
Cl.c1ccc2c(c1)oc1c(NCCCN3CCOCC3)ncnc12 | -22.4
CCn1c(COc2ccccc2C)nc2ccccc21 | 4.07
CN(C)c1ccc(N=C/C=C2\N(C)c3ccccc3C2(C)C)cc1 | -82.8
COc1cc(S(=O)(=O)NCC2CCCO2)c(OC)cc1Cl (centres unmarked) | 10.6
CCn1c(O)c(C=NCc2cccs2)c(=O)[nH]c1=O | -6.15
CCOCCn1c(=O)c2c(nc3n2CCCN3CCc2ccccc2)n(C)c1=O | -22.8
CC(C)C(NC(=O)C1CCC(C(C)(C)C)CC1)C(=O)NCCc1ccc(S(N)(=O)=O)cc1 (centres unmarked) | 14.1
Cc1ccc(NC(=O)CCC(=O)c2cccs2)cc1F | 2.31
Cc1cccc(OCC(=O)NNC(=O)C2CCN(c3ncnc4sc(C)c(C)c34)CC2)c1 | -48.2
CN(C(=O)c1ccc(OC2CCN(CCc3ccccc3)CC2)cc1)C1CCOCC1 | -9.93
Cn1c(SCc2nnc(-c3ccc(F)cc3)o2)nnc1C1COc2ccccc2O1 (centres unmarked) | -60.9
CSc1ccc(/C=C(\NC(=O)c2ccccc2)C(=O)NCCN2CCOCC2)cc1 | -63.7
O=C(COC(=O)c1cc[n+]([O-])cc1)Nc1ccc(Cl)cc1C(F)(F)F | 24.9
O=C(CNc1cccc(S(=O)(=O)N2CCOCC2)c1)Nc1ccc(C(F)(F)F)cc1 | -44.2
CCCn1c(Nc2cccc(OC)c2)nc2ccccc21 | 14.8
NCCCN1CCN(c2ccccc2)CC1 | -8.45
O=C(O)/C=C/c1cccc(NC(=O)c2ccccc2)c1 | 9.14
CC(=O)Nc1ccc2nc(CN3CCN(Cc4ccc(F)cc4)C(CCO)C3)ccc2c1 (centres unmarked) | -28.8
CC(=O)c1cc2c(cc1NC(=O)c1cnc(C)cn1)OCO2 | 4.22
CCOc1cc(CNc2ccc3c(c2)OCCO3)cc(Br)c1OCC(N)=O | -17.6
COc1ccc2nc(NC(=O)Cn3cnc4c(=O)n(C)c(=O)n(C)c43)sc2c1 | -67.9

SMILES | hERG current change (%, negative = inhibition) at 10uM [%]
CCOC(=O)C1CCN(c2cc(C)nc3ccc(OC)cc23)CC1 | -73.8
O=C(Nc1ccnn1C1CCN(Cc2ccc3nonc3c2)CC1)c1cccc(F)c1 | -37.4
COc1ccc(NC(=O)N2CCC(n3nnc4cc(C)ccc43)CC2)cc1 | -11.3
O=C(CN1C(=O)S/C(=C\C=C\c2ccccc2)C1=O)N1CCCCC1 | 10.8
CCCN1CCN(CCCNC(=S)Nc2ccc(OC)cc2)CC1 | -22.8
CNc1nc(C)nc(-n2nc(C)cc2C)n1 | 15.8
Cc1ccccc1CSCCNC(=O)CCSc1ccccc1 | 2.74
CCOC(=O)c1ccc2c(c1)n(Cc1ccccc1)c(C)[n+]2CC.[O-][Cl+3]([O-])([O-])[O-] | -7.56
COC(=O)c1c(NC(=O)CCCC(=O)O)sc2c1CCCCC2 | 12.2
Cn1c(CCNC(=O)c2ccco2)nc2cc(NS(=O)(=O)c3ccc(Cl)cc3)ccc21 | -65.2
COCCNC(=O)c1cc(-c2ccccc2)nn1CC1CC(c2cccnc2)=NO1 (centres unmarked) | 2.9
Cc1ccc(OCC(O)Cn2c(N3CCOCC3)nc3c2c(=O)[nH]c(=O)n3C)cc1 (centres unmarked) | -16.1
COc1ccc(C(=O)c2nccc3ccccc23)cc1 | 0.535
N#Cc1cccnc1N1CCN(C(=O)c2ccc3c(c2)S(=O)(=O)c2ccccc2C3=O)CC1 | -22.7
COc1ccc(C(=O)Oc2c(C)occc2=O)cc1OC | 9.93
COc1ccc(OC)c(-c2nc(CN3CCCCC3c3cccnc3)c(C)o2)c1 (centres unmarked) | -1.11
C=CCNC(=O)C1CCN(c2ccc(S(=O)(=O)N3CCOCC3)cc2[N+](=O)[O-])CC1 | -24
O=C(Nc1ccc2c(c1)OCO2)C1CC(c2ccccc2Cl)=NO1 (centres unmarked) | -12.7
COC(=O)C1=C(c2ccc(OC)c(OC)c2)C[C@@H]2CC[C@H]1N2C(=O)NCCCOC(C)C | 15.3
CC(NC1CCCCC1)C(O)C12CC3CC(CC(C3)C1)C2.Cl (centres unmarked) | -16.4
O=C(c1ccccc1F)N1CCC(N2CCCCCC2)CC1 | -10.3
Cc1ccc(Nc2nc(N)nc(CSc3ncccn3)n2)cc1 | -18.7

SMILES | hERG current change (%, negative = inhibition) at 10uM [%]
CC(=O)Nc1ccc(S(=O)(=O)NC2C3(C)CCC(C3)C2(C)C)cc1 (centres unmarked) | 16.9
CC(=O)N1CCN(c2nc(C)nc3sc4c(c23)CCC(C)C4)CC1 (centres unmarked) | -19.3
O=C(O)CCCC(=O)N(Cc1ccccc1)Cc1ccccc1 | 30.4
Cc1cc(C)n(-c2nc(SCCN(C)C)c3c4c(sc3n2)CCCC4)n1 | -53.7
CC(=O)N1CCN(c2ccc(NC(=O)c3ccc([N+](=O)[O-])cc3Cl)cc2)CC1 | -8.49
Cc1nc2c(C#N)cnn2c2c1CCNN2C | -1.38
COC(=O)c1c(N)n(Cc2ccc(OC)cc2)c2nc3ccccc3nc12 | -34.1
CCOC(=O)c1csc(NC(=O)c2ccc(S(=O)(=O)N(C)C)cc2)n1 | -20.9
O=c1n(Cc2ccccc2F)c2ccccc2n1Cc1ccccc1F | 19.4
COc1ccc(-n2ncc3c(=O)n(CC(=O)N(C(C)C)C(C)C)cnc32)cc1 | 0.562
CCN(CC(=O)NCc1ccc(Cl)cc1)C(=O)/C=C/c1ccc(C#N)cc1 | -62
CCc1cc(C(=O)c2ccc(OC)cc2)c(NC(=O)CN2CCCCC2)s1 | 5
NC(=O)c1ccccc1NC(=O)CN1CCN(Cc2ccc(Cl)cc2Cl)CC1 | -76.1
CNC(=O)C(C)Sc1ccc(S(=O)(=O)N2CCOCC2)cn1 (centres unmarked) | -0.356
Cc1cc(NC(=O)Cn2nnc(-c3ccccc3N)n2)no1 | 11.8
Cc1cc(C)c(N=Cc2c(O)[nH]c(=O)[nH]c2=O)c(C)c1 | 11.6
CCOC(=O)C1(C)NC(c2ccco2)C2C(=O)N(c3ccc(C)cc3)C(=O)C21 (centres unmarked) | 11.3
O=C(Nc1ccccn1)C1CCN(C(=O)c2ccc(F)cc2)CC1 | 3.81
CCN1CCN(c2ccc(S(=O)(=O)N3CCCCC3)cc2NC(=O)c2cc3ccccc3o2)CC1 | -53.7
O=C(c1cc(-c2ccccc2)nc2ccccc12)N1CCN(c2ccccc2O)CC1 | -10.9
